{"source": "the supplement of paper PMC8728848", "binders": {"B1": {"name": "PX9961T-pdi-555-33-555 (Parabacteroides distasonis) (protein)", "chain": "FDEETAFQSPTLVYVNTVASLYNNMFKIMGNDRHVYDLNTFSSDEAMLPCRIGDWEDGGLWQNIFLHRWGTMNDLTKNSWDFLYEQIGKCNQSVDKLQAFAEEQPDVEYFKVYLEEVRAVRAFFYYELLDLFARVPLVTSSTTPMSEVKQSERSVVFNFVRSELEEALPYLSDNRSNQKGEYYGRITKPVAYMILAKLALNAEVYADDNWTDGNRPAGKNIKFTVDGKEMNAWEATIAYVDKLEALGYKLQGNFSENFAVANETSVENIFTVPMDPVAYPDAKDYNLVRTRHYDHATAYGQSGWNGSCATVKAMNVFKFGTADEDPRCKLTYFTGEVTGPDGKTIYTEWDGQKVPLKYEPNAPKVYMDASDGLLVKTAGARMAKYEFDQNAQDGGNLHGNDCVIFRFADALLMKAEAKIRLGQNGDDEVNQVRNRVGAKPLQNVTLDTLLDERMLELAWEGVRRQDLIRFGKFTEATVDRYVGVKHFASSLDYQEDKTGYTTVFSIYADILSLNPNLTQNPGY"}}, "test_in_all_cases": "glycan array binding signal (z-score within array); higher = stronger binding", "details_in_all_cases": "glycan notation: IUPAC condensed, linker removed", "key": {"[1]": {"target": "Fuc(a1-2)Gal(b1-4)GlcNAc(b1-2)Man(a1-3)[Fuc(a1-2)Gal(b1-4)GlcNAc(b1-2)Man(a1-6)]Man(b1-4)GlcNAc(b1-4)GlcNAc", "method_in_brief": "(§1)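 Glycan array binding is given as a within-array Z-score, which can be read as non-binding when negative. The arrays, 3228 of them, came from the Consortium for Functional Glycomics database and were retained only where the protein sequence was available. Z-scores were averaged across arrays of the same protein sequence at different concentrations or buffers and across linkers.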"}, "[2]": {"target": "Fuc(a1-2)Gal(b1-4)[Fuc(a1-3)]GlcNAc(b1-2)Man(a1-3)[Fuc(a1-2)Gal(b1-4)[Fuc(a1-3)]GlcNAc(b1-2)Man(a1-6)]Man(b1-4)GlcNAc(b1-4)[Fuc(a1-6)]GlcNAc", "method_in_brief": "as §1"}, "[3]": {"target": "Fuc(a1-2)Gal(b1-4)[Fuc(a1-3)]GlcNAc(b1-3)GalNAc", "method_in_brief": "as §1"}, "[4]": {"target": "Fuc(a1-2)Gal3S(b1-4)GlcNAc", "method_in_brief": "as §1"}, "Fuc(a1-2)Gal6S(b1-4)Glc": {"target": "Fuc(a1-2)Gal6S(b1-4)Glc", "method_in_brief": "as §1"}, "[5]": {"target": "Fuc(a1-2)[GalNAc(a1-3)]Gal(b1-4)GlcNAc(b1-2)Man(a1-3)[Fuc(a1-2)[GalNAc(a1-3)]Gal(b1-4)GlcNAc(b1-2)Man(a1-6)]Man(b1-4)GlcNAc(b1-4)[Fuc(a1-6)]GlcNAc", "method_in_brief": "as §1"}, "[6]": {"target": "Fuc(a1-3)[Gal(b1-4)]GlcNAc(b1-2)Man(a1-3)[Fuc(a1-3)[Gal(b1-4)]GlcNAc(b1-2)Man(a1-6)]Man(b1-4)GlcNAc(b1-4)[Fuc(a1-6)]GlcNAc", "method_in_brief": "as §1"}, "Gal(a1-3)Gal(b1-4)GlcNAc": {"target": "Gal(a1-3)Gal(b1-4)GlcNAc", "method_in_brief": "as §1"}, "[7]": {"target": "Gal(a1-3)Gal(b1-4)GlcNAc(b1-2)Man(a1-3)[Gal(a1-3)Gal(b1-4)GlcNAc(b1-2)Man(a1-6)]Man(b1-4)GlcNAc(b1-4)GlcNAc", "method_in_brief": "as §1"}, "[8]": {"target": "Gal(a1-4)Gal(b1-3)GlcNAc(b1-2)Man(a1-3)[Gal(a1-4)Gal(b1-3)GlcNAc(b1-2)Man(a1-6)]Man(b1-4)GlcNAc(b1-4)GlcNAc", "method_in_brief": "as §1"}, "[9]": {"target": "Gal(a1-4)Gal(b1-4)GlcNAc(b1-2)Man(a1-3)[Gal(a1-4)Gal(b1-4)GlcNAc(b1-2)Man(a1-6)]Man(b1-4)GlcNAc(b1-4)GlcNAc", "method_in_brief": "as §1"}, "Gal(b1-3)Gal(b1-4)GlcNAc": {"target": "Gal(b1-3)Gal(b1-4)GlcNAc", "method_in_brief": "as §1"}, "[10]": {"target": "Gal(b1-3)GalNAc(b1-3)Gal(a1-4)Gal(b1-4)Glc", "method_in_brief": "as §1"}, "Gal(b1-3)GlcNAc(b1-2)Man": {"target": "Gal(b1-3)GlcNAc(b1-2)Man", "method_in_brief": "as §1"}, "[11]": {"target": "Gal(b1-3)GlcNAc(b1-2)Man(a1-3)[Gal(b1-3)GlcNAc(b1-2)Man(a1-6)]Man(b1-4)GlcNAc(b1-4)GlcNAc", "method_in_brief": "as §1"}, "[12]": {"target": "Gal(b1-3)[Fuc(a1-4)]GlcNAc(b1-2)Man(a1-3)[Gal(b1-3)[Fuc(a1-4)]GlcNAc(b1-2)Man(a1-6)]Man(b1-4)GlcNAc(b1-4)[Fuc(a1-6)]GlcNAc", "method_in_brief": "as §1"}, "[13]": {"target": "Gal(b1-4)GalNAc(a1-3)[Fuc(a1-2)]Gal(b1-4)GlcNAc", "method_in_brief": "as §1"}, "[14]": {"target": "Gal(b1-4)GlcNAc(b1-2)Man(a1-3)Man(b1-4)GlcNAc(b1-4)GlcNAc", "method_in_brief": "as §1"}, "[15]": {"target": "Gal(b1-4)GlcNAc(b1-2)Man(a1-3)[Gal(b1-4)GlcNAc(b1-2)Man(a1-6)]Man(b1-4)GlcNAc(b1-4)[Fuc(a1-6)]GlcNAc", "method_in_brief": "as §1"}, "[16]": {"target": "Gal(b1-4)GlcNAc(b1-2)Man(a1-6)[GlcNAc(b1-2)Man(a1-3)]Man(b1-4)GlcNAc(b1-4)GlcNAc", "method_in_brief": "as §1"}, "[17]": {"target": "Gal(b1-4)GlcNAc(b1-2)[Gal(b1-4)GlcNAc(b1-6)]Man(a1-6)[Gal(b1-4)GlcNAc(b1-2)Man(a1-3)]Man(b1-4)GlcNAc(b1-4)GlcNAc", "method_in_brief": "as §1"}, "[18]": {"target": "Gal(b1-4)GlcNAc(b1-3)Gal(b1-4)GlcNAc(b1-2)Man(a1-3)[Gal(b1-4)GlcNAc(b1-3)Gal(b1-4)GlcNAc(b1-2)Man(a1-6)]Man(b1-4)GlcNAc(b1-4)[Fuc(a1-6)]GlcNAc", "method_in_brief": "as §1"}, "[19]": {"target": "Gal(b1-4)GlcNAc(b1-3)Gal(b1-4)GlcNAc(b1-2)[Gal(b1-4)GlcNAc(b1-3)Gal(b1-4)GlcNAc(b1-6)]Man(a1-6)[Gal(b1-4)GlcNAc(b1-3)Gal(b1-4)GlcNAc(b1-2)Man(a1-3)]Man(b1-4)GlcNAc(b1-4)GlcNAc", "method_in_brief": "as §1"}, "[20]": {"target": "Gal(b1-4)GlcNAc(b1-3)Gal(b1-4)GlcNAc(b1-3)Gal(b1-4)GlcNAc(b1-3)Gal(b1-4)GlcNAc(b1-2)Man(a1-3)[Gal(b1-4)GlcNAc(b1-3)Gal(b1-4)GlcNAc(b1-3)Gal(b1-4)GlcNAc(b1-3)Gal(b1-4)GlcNAc(b1-2)Man(a1-6)]Man(b1-4)GlcNAc(b1-4)[Fuc(a1-6)]GlcNAc", "method_in_brief": "as §1"}}, "note": "The full list was thinned out, with the strongest signals kept by preference.", "data": [{"binder": "B1", "values": [{"measurement": "glycan array binding signal (z-score)", "setting": "[1]", "value": 1.91}, {"measurement": "glycan array binding signal (z-score)", "setting": "[2]", "value": 0.323}, {"measurement": "glycan array binding signal (z-score)", "setting": "[3]", "value": -0.359}, {"measurement": "glycan array binding signal (z-score)", "setting": "[4]", "value": -0.354}, {"measurement": "glycan array binding signal (z-score)", "setting": "Fuc(a1-2)Gal6S(b1-4)Glc", "value": -0.589}, {"measurement": "glycan array binding signal (z-score)", "setting": "[5]", "value": 2.12}, {"measurement": "glycan array binding signal (z-score)", "setting": "[6]", "value": -0.637}, {"measurement": "glycan array binding signal (z-score)", "setting": "Gal(a1-3)Gal(b1-4)GlcNAc", "value": 0.037}, {"measurement": "glycan array binding signal (z-score)", "setting": "[7]", "value": 0.963}, {"measurement": "glycan array binding signal (z-score)", "setting": "[8]", "value": 2.7}, {"measurement": "glycan array binding signal (z-score)", "setting": "[9]", "value": 1.51}, {"measurement": "glycan array binding signal (z-score)", "setting": "Gal(b1-3)Gal(b1-4)GlcNAc", "value": -0.663}, {"measurement": "glycan array binding signal (z-score)", "setting": "[10]", "value": -0.576}, {"measurement": "glycan array binding signal (z-score)", "setting": "Gal(b1-3)GlcNAc(b1-2)Man", "value": 0.661}, {"measurement": "glycan array binding signal (z-score)", "setting": "[11]", "value": -0.248}, {"measurement": "glycan array binding signal (z-score)", "setting": "[12]", "value": -0.151}, {"measurement": "glycan array binding signal (z-score)", "setting": "[13]", "value": -0.527}, {"measurement": "glycan array binding signal (z-score)", "setting": "[14]", "value": -0.441}, {"measurement": "glycan array binding signal (z-score)", "setting": "[15]", "value": 0.171}, {"measurement": "glycan array binding signal (z-score)", "setting": "[16]", "value": -0.306}, {"measurement": "glycan array binding signal (z-score)", "setting": "[17]", "value": -0.161}, {"measurement": "glycan array binding signal (z-score)", "setting": "[18]", "value": 0.672}, {"measurement": "glycan array binding signal (z-score)", "setting": "[19]", "value": 1.53}, {"measurement": "glycan array binding signal (z-score)", "setting": "[20]", "value": 0.109}]}]}
